Inconclusive results are not listed. Calls of active or inactive are those of the source.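 The calls were made as follows, unless noted: active = aptamer binding inhibition above 30%, about 3 SD of noise from non-fluorescent compounds; inactive = inhibition at or below 30%.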
Tests used:
[1] = rapamycin-like changes in RPL19A-GFP expression – cell-based, S. cerevisiae, multiplex flow cytometry, primary screen (AID 1862; in the data active = percent of DMSO control GFP below about 86%;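 also: lower values mimic rapamycin by blocking the RPL19A rise seen in DMSO cells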); details: S. cerevisiae RPL19A-GFP strain, flow cytometry fluorescence, 3 h; at 10 µM; stronger effect = lower value
[2] = TOR pathway GLN3 branch reporter MEP2-GFP changes – S. cerevisiae, multiplex flow cytometry, primary screen (AID 1867;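 active = GFP response, as percent of the DMSO control, above the screen-wide mean plus 3 SD, about 139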;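 also: median GFP channel fluorescence of barcode-gated MEP2-GFP cells measured by flow cytometry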); details: S. cerevisiae MEP2-GFP strain, 3 h, at 10 µM, stronger effect = higher value, 100% means same as DMSO wells
[3] = TOR pathway RTG branch CIT2 reporter changes – S. cerevisiae, GFP fusion, multiplex flow cytometry, primary screen (AID 1870;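 active = percent response above a set limit, the screen-wide mean plus 3 SD, cut at about 130% in these data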;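 also: barcoded CIT2-GFP strain pooled with four other GFP strains with rapamycin as positive control; median GFP fluorescence per well over plate mean of DMSO wells so 100% = DMSO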); details: S. cerevisiae CIT2-GFP expression, 3 h, at 10 µM, stronger effect = higher value
[4] = TOR pathway LAP4-GFP level changes – S. cerevisiae, multiplex flow cytometry, primary screen (AID 1873;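 active = GFP signal, as percent of the solvent control, above the screen mean plus 3 SD, about 149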); details: S. cerevisiae LAP4-GFP expression, 3 h, at 10 µM, stronger effect = higher value
[5] = yeast AGP1-GFP level changes, GLN3 branch – cell-based, multiplex flow cytometry, S. cerevisiae, primary screen (AID 1887;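 active = GFP signal above the screen-wide mean plus 3 SD, that is over about 124.5% of the solvent control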;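 also: AGP1-GFP fusion strain of S. cerevisiae within a five-strain barcoded multiplex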); details: 3 h, at 10 µM, stronger effect = higher value
[6] = reduced mouse 2C T cell binding to pMHC/ICAM-1 vesicles – MLPCN validation set, flow cytometry, LFA-1/ICAM-1 modulator project, pilot screen (AID 2523;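 active = response below a set limit, under 55% cells CD8-positive and vesicle-bound, and CD8 cells' 90th-percentile brightness under 279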;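 as to vesicle binding response: mean PE anti-B7-1 fluorescence of CD8+ cells relative to row control; 100% = QL9-loaded vesicles with DMSO vehicle in the same plate row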); details: 2C mouse CD8+ T cells, at 7 µM, stronger effect = lower value; double positive events: measured here: CD8+/vesicle+ event percentage
[7] = target: Integrin beta-1 (Homo sapiens) + Integrin alpha-4 (Homo sapiens) (UniProt P13612+P05556); test: alpha4beta1 integrin LIBS antibody binding reduction – U937 cells, HUTS-21 mAb, flow cytometry, validation set, VLA-4 allosteric modulator project, pilot screen (AID 2674;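 active = inhibition above 50%, about 3 SD of the validation set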;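 also: antibody binding induced by the VLA-4 ligand LDV present at three times its Kd; 0% = LDV ligand with antibody and no compound and 100% = antibody without LDV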); details: HUTS-21 LIBS mAb binding, at 6.7 µM, stronger effect = higher value, binding induced by LDV ligand
Sequence of Integrin beta-1 (Homo sapiens) + Integrin alpha-4 (Homo sapiens) (P05556 whole entry, looked up): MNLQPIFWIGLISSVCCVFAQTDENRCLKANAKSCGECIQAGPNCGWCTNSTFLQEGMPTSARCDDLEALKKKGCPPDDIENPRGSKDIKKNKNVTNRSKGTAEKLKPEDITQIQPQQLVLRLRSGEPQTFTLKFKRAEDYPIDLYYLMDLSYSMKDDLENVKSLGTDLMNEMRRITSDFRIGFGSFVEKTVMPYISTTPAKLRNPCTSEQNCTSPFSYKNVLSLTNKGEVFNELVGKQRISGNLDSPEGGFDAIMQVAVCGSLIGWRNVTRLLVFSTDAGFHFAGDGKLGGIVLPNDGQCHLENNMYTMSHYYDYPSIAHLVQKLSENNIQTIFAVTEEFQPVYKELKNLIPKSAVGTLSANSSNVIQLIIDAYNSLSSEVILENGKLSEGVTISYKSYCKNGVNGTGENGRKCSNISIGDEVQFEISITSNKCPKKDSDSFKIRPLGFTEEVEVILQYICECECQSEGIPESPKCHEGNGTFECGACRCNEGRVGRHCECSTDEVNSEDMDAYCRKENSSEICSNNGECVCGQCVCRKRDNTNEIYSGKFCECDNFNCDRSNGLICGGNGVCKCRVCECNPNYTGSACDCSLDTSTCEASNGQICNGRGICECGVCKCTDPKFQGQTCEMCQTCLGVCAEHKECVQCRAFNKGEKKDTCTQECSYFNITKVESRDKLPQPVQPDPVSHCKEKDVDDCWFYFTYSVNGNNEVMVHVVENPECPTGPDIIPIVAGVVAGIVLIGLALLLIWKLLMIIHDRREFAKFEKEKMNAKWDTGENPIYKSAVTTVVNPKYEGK
Sequence of Integrin beta-1 (Homo sapiens) + Integrin alpha-4 (Homo sapiens) (P13612 whole entry, looked up): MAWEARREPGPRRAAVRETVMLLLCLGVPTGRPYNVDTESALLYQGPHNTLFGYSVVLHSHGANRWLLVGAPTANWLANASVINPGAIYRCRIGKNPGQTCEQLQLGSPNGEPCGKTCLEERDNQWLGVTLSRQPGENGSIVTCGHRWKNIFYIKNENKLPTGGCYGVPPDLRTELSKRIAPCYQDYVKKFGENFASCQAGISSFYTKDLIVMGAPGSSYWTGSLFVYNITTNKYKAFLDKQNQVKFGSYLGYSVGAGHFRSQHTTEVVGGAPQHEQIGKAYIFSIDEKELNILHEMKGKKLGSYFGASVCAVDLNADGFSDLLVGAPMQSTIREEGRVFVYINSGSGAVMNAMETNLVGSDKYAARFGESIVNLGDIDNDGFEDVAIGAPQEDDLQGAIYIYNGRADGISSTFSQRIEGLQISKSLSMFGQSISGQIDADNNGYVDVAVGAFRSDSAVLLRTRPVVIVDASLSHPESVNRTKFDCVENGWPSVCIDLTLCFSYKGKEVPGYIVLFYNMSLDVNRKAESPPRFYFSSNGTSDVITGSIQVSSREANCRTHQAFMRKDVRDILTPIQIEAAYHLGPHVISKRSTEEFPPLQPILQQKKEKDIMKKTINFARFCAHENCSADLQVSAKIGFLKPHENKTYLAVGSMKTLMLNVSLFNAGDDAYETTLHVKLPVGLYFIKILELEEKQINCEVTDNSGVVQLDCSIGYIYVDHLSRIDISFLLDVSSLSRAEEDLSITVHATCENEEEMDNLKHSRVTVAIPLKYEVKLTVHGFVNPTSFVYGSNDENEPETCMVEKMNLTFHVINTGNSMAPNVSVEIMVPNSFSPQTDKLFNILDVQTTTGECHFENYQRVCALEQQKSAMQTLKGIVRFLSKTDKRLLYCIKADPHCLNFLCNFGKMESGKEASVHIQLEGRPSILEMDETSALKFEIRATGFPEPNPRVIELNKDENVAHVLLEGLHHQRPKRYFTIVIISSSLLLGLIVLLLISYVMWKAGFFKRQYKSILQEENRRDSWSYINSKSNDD

[8] = calorie-restriction mimetic ROS inhibitors, yeast – validation compound set, pilot screen (AID 2706;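 active = superoxide response below 65% of plate, a cut near 3 SD across the whole screen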;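 also: yeast exposed to compound for one week at 30 degrees C before staining; 100% = mean of all compound wells on the same plate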); details: S. cerevisiae aging, superoxide DHE fluorescence; at 10 µM, stronger effect = lower value
[9] = target: Beta-adrenergic receptor kinase 1 (Homo sapiens) (UniProt P25098); test: GRK2 binders displacing RNA aptamer, biochemical, validation, human GRK2, bead flow cytometry (AID 488806); details: bead-bound GRK2, FAM-aptamer displacement, at 10 µM, stronger effect = higher value
Sequence of Beta-adrenergic receptor kinase 1 (Homo sapiens) (P25098 whole entry, looked up, the tested form may be a part): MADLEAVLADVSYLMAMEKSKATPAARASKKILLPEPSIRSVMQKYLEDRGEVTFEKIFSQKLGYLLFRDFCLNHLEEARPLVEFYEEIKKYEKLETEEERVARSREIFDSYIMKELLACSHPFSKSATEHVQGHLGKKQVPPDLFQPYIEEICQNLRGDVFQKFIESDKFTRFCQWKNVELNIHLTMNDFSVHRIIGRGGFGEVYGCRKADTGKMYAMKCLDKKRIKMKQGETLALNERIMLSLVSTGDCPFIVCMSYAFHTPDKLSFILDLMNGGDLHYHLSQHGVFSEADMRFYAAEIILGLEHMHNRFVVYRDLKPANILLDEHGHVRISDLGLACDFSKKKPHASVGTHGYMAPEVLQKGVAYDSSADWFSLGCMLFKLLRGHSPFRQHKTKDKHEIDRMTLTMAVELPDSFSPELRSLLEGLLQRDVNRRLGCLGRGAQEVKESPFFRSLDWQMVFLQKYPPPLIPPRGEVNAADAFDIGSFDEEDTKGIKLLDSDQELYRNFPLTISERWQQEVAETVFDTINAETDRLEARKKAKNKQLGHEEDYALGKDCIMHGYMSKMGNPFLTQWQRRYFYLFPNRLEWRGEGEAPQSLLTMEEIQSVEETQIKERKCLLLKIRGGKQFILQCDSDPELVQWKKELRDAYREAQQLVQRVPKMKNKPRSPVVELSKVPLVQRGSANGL

[10] = target: AP-2 complex subunit beta (Homo sapiens) (UniProt P63010); test: beta-arrestin/AP2 interaction blockers – biochemical, validation set, GST-AP2 beads, flow cytometry, pilot screen (AID 504541;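 active = inhibition above 54%, about 3 SD of non-fluorescent compounds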;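 also: AP2 carries R879A mutation and is captured from E. coli lysate; bead-bound FITC arrestin peptide fluorescence measuring arrestin peptide binding to AP2; 0% = DMSO wells and 100% = excess unlabeled arrestin peptide control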); details: FITC arrestin peptide, at 10 µM, stronger effect = higher value, AP2 beta2 appendage fragment, R879A mutant
Sequence of AP-2 complex subunit beta (Homo sapiens) (P63010 whole entry, looked up, the tested form may be a part, one chain of several): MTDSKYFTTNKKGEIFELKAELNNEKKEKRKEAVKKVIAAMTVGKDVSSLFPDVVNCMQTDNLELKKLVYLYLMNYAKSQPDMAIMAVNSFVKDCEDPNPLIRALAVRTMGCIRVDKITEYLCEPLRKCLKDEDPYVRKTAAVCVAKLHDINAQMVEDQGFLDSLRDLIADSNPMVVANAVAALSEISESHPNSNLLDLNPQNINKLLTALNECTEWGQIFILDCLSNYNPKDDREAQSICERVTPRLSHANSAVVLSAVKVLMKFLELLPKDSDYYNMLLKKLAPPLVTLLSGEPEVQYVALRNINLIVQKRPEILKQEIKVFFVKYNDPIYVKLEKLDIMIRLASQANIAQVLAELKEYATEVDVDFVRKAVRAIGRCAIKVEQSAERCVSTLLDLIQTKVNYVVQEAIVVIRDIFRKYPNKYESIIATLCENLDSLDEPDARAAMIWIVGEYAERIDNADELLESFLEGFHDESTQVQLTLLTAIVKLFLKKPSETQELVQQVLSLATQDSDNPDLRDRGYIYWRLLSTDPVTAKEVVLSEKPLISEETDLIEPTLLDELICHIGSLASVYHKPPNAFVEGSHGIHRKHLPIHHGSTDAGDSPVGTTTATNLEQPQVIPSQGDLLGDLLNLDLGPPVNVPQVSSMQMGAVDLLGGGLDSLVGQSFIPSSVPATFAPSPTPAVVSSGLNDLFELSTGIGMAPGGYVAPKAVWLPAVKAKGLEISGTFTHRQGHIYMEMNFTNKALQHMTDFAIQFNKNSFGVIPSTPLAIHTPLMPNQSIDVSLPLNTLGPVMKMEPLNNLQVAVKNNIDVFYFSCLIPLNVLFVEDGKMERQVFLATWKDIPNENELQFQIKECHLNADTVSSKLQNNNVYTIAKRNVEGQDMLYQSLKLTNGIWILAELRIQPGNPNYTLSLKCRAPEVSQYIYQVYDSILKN

[11] = cytosolic pH regulators acting via V-ATPase – S. cerevisiae, pHLuorin, HTS validation (AID 504600; in the data active = response above about 15%;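 also: plate controls were DMSO for no effect and reference compound for full effect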); details: V-ATPase proton transport, at 10 µM, stronger effect = higher value
[12] = test system: anti-desmoglein-3 scFv antibody binding to human DSG3; test: blockers of pathogenic pemphigus antibody–desmoglein-3 binding – biochemical, validation compound set, bead-based, flow cytometry, pilot screen (AID 588368;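 active = binding below the plate cutoff, the plate median minus 3 SD, with a reading above zero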;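 also: signal is the median channel fluorescence of bead-bound GFP antibody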); details: Protein G beads, DSG3-Fc, scFv-GFP binding, at 10 µM, stronger effect = lower value
[13] = Nile Red efflux blockade in pump-expressing yeast – validation compound set, multiplex, phenotypic, pilot screen (AID 588506;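 active = efflux inhibition above 0.42, the validation set average plus 4 SD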;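 also: Nile Red retained in cells so higher fluorescence means more efflux inhibition; 0 = negative control wells and 1 = enniatin B 25 µM full block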); details: S. cerevisiae pump-expressing triplex, Nile Red efflux flow cytometry; at 10 µM; stronger effect = higher value; the pumps come from Candida albicans
[14] = target: ATP-binding cassette sub-family B member 6 (Homo sapiens) (UniProt Q9NP58); test: blockers of ABCB6-driven porphyrin uptake – K562-ABCB6 cells, flow cytometry, validation set, pilot screen (AID 588550;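 active = inhibition above the screen-wide mean plus 3 SD, about 51%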;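 also: 0% = DMSO wells and 100% = benzethonium chloride 70 µM positive control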); details: K562-ABCB6 porphyrin accumulation, 1 h, at 10 µM, stronger effect = higher value
Sequence of ATP-binding cassette sub-family B member 6 (Homo sapiens) (Q9NP58 whole entry, looked up): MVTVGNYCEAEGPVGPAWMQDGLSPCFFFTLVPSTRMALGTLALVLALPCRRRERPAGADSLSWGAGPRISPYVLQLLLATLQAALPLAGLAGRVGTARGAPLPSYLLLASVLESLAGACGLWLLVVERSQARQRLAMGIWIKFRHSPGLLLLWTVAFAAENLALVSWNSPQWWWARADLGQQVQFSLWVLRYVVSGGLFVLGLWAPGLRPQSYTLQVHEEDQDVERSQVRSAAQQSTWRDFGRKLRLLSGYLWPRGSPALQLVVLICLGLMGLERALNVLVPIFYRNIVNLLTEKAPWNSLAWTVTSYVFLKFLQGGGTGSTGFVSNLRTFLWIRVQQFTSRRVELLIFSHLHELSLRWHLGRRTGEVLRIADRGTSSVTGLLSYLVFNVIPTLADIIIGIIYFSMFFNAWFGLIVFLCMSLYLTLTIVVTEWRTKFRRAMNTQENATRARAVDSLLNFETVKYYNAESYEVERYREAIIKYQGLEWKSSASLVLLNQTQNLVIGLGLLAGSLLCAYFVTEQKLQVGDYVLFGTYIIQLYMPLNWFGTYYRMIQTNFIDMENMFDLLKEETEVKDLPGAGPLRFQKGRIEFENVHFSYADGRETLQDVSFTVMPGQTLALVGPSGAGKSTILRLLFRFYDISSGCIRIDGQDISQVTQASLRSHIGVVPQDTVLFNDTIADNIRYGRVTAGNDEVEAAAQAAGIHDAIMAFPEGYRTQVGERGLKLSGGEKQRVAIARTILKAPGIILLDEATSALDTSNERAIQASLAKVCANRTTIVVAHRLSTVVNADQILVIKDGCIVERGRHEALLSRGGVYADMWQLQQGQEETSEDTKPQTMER

[15] = AML differentiation inducers, ER-HoxA9 marrow cells – cell-based, GFP/MAC1 double positive, flow cytometry, validation set, primary screen (AID 588685;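 active = differentiation response of at least 50%, scaled between solvent and reference control, from cells with both markers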;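 also: compound exposure lasts four days before antibody staining and flow analysis; 0% = DMSO wells and 100% = 5 µM fulvestrant positive control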); details: stronger effect = higher value, normalized: vehicle 0, fulvestrant 100

Structure (SMILES)	percent of DMSO control GFP [1]	GFP response vs DMSO [2]	percent response of DMSO control [3]	GFP response vs DMSO [4]	GFP response, % of DMSO [5]	double positive events [6] [%]	vesicle binding response [6]	inhibition [7]	superoxide response (% of plate) [8]	aptamer binding inhibition [9]	inhibition [10]	response [11]	binding (% of control) [12]	efflux inhibition (fraction of control) [13]	inhibition [14]	differentiation response [15]
Cc1ccc2c(c1)OC(=O)CC2c1ccccc1 (centres undefined)	100% (inactive)	104% (inactive)	96.9% (inactive)	102% (inactive)	99.6% (inactive)	58	168% (inactive)	12.8% (inactive)	111% (inactive)	5% (inactive)	31.1% (inactive)	-9.91% (inactive)	95.6% (inactive)	0.06 (inactive)	0% (inactive)	-11.5% (inactive)
COC(=O)c1ccc(=O)n(Cc2ccco2)c1	94.7% (inactive)	92.8% (inactive)	97.9% (inactive)	92.3% (inactive)	96.9% (inactive)	58.2	166% (inactive)	-6.77% (inactive)	86.5% (inactive)	-2% (inactive)	-1.44% (inactive)	-0.2% (inactive)	94.6% (inactive)	-0.16 (inactive)	12% (inactive)	-8.27% (inactive)
O=C(O)/C=C/c1ccc(O)c(O)c1	101% (inactive)	104% (inactive)	106% (inactive)	95.4% (inactive)	99.9% (inactive)	52.4	173% (inactive)	23.1% (inactive)	106% (inactive)	8% (inactive)	4.2% (inactive)	-0.83% (inactive)	95.4% (inactive)	0.18 (inactive)	4% (inactive)	-0.2% (inactive)
CC(C)NC(=O)C1(c2ccccc2)CCOCC1	100% (inactive)	95.9% (inactive)	104% (inactive)	99.4% (inactive)	99.3% (inactive)	62.2	191% (inactive)	-51.5% (inactive)	99.3% (inactive)	4% (inactive)	3.27% (inactive)	0.02% (inactive)	98.2% (inactive)	-0.01 (inactive)	4% (inactive)	-0.2% (inactive)
NC(=O)OCC(COC(N)=O)c1ccccc1	104% (inactive)	98.9% (inactive)	102% (inactive)	92.3% (inactive)	103% (inactive)	58.1	160% (inactive)	1.62% (inactive)	92.5% (inactive)	4% (inactive)	-15.7% (inactive)	-9.57% (inactive)	103% (inactive)	-0.09 (inactive)	5% (inactive)	-1.82% (inactive)
Cn1c(=O)oc2cc(S(=O)(=O)N3CCc4ccccc4C3)ccc21	101% (inactive)	98.9% (inactive)	102% (inactive)	89.3% (inactive)	97.8% (inactive)	58.4	165% (inactive)	15.6% (inactive)	95.2% (inactive)	2% (inactive)	7.43% (inactive)	2.89% (inactive)	98.3% (inactive)	-0.05 (inactive)	10% (inactive)	9.49% (inactive)
C#C[C@]1(O)CC[C@H]2[C@@H]3CCC4=C(CCC(=O)C4)[C@H]3CC[C@@]21C	97.1% (inactive)	92.8% (inactive)	94.9% (inactive)	129% (inactive)	98.7% (inactive)	55.6	188% (inactive)	2.56% (inactive)	95.1% (inactive)	2% (inactive)	1.1% (inactive)	5.28% (inactive)	102% (inactive)	-0.2 (inactive)	7% (inactive)	-0.2% (inactive)
CCS(=O)(=O)CCn1c([N+](=O)[O-])cnc1C	96.4% (inactive)	106% (inactive)	95.9% (inactive)	94.3% (inactive)	97.8% (inactive)	47.3	136% (inactive)	12.8% (inactive)	108% (inactive)	8% (inactive)	-4.86% (inactive)	5.33% (inactive)	99.1% (inactive)	0.18 (inactive)	4% (inactive)	-5.05% (inactive)
COc1ccc2[nH]cc(CCNC(=O)C3CCCNC3=O)c2c1 (centres undefined)	103% (inactive)	97.9% (inactive)	104% (inactive)	104% (inactive)	105% (inactive)	57.5	218% (inactive)	-2.11% (inactive)	100% (inactive)	-7% (inactive)	-18.5% (inactive)	2.02% (inactive)	103% (inactive)	-0.24 (inactive)	7% (inactive)	6.26% (inactive)
CCc1cc2c(=O)c(-c3nc4ccccc4n3C)coc2c(CN2CCN(C)CC2)c1O	107% (inactive)	107% (inactive)	110% (inactive)	101% (inactive)	100% (inactive)	49.7	149% (inactive)	17.5% (inactive)	105% (inactive)	2% (inactive)	2.16% (inactive)	4.87% (inactive)	102% (inactive)	-0.54 (inactive)	7% (inactive)	-0.2% (inactive)
COc1ccc2oc(=O)c(-c3nc(C)cs3)cc2c1	98% (inactive)	101% (inactive)	96.9% (inactive)	106% (inactive)	88.2% (inactive)	54.8	204% (inactive)	9.09% (inactive)	89.3% (inactive)	6% (inactive)	-7.03% (inactive)	-3.63% (inactive)	92.6% (inactive)	-0.05 (inactive)	7% (inactive)	-1.82% (inactive)
O=C(O)CCCCCCCC(=O)O	100% (inactive)	99.9% (inactive)	90% (inactive)	117% (inactive)	97.5% (inactive)	58.5	171% (inactive)	-6.77% (inactive)	101% (inactive)	4% (inactive)	12.5% (inactive)	0.2% (inactive)	99% (inactive)	0.14 (inactive)	-18% (inactive)	24% (inactive)
CN=C1c2cc3cc(OC)ccc3n2CCN1C	101% (inactive)	97.9% (inactive)	102% (inactive)	93.3% (inactive)	99% (inactive)	62	177% (inactive)	11.9% (inactive)	103% (inactive)	4% (inactive)	14.9% (inactive)	-2.85% (inactive)	98.8% (inactive)	0.1 (inactive)	2% (inactive)	12.7% (inactive)
CCOC(=O)c1oc2cc(OCC(N)=O)ccc2c(=O)c1-c1ccc(OC)c(OC)c1	109% (inactive)	97.9% (inactive)	107% (inactive)	94.3% (inactive)	101% (inactive)	62.1	207% (inactive)	24.9% (inactive)	90.1% (inactive)	1% (inactive)	2.96% (inactive)	-0.67% (inactive)	100% (inactive)	-0.01 (inactive)	8% (inactive)	-18% (inactive)

— PubChem BioAssay
